Over roughly 35,000 sequences, “fluorescence intensity (a.u.)” has its median near 10,000; the highest 2% begin near 52,000. Only a selection was taken, and the highest values are over-represented in it overall.

The target in this experiment is T1, OsWOX13 (Oryza sativa, UniProt Q5QMM3 1-267).
T1 sequence: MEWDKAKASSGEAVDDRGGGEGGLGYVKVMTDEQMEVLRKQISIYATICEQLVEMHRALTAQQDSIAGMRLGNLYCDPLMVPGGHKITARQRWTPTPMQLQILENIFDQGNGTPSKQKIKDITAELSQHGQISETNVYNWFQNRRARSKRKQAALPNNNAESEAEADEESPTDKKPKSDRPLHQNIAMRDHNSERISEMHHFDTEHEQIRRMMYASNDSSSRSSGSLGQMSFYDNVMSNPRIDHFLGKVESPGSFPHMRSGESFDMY
Kind of experiment: protein-binding microarray (RPBM); PBS, 2% BSA, 51.3 ng/ul salmon testes DNA, 50 uM zinc acetate, 200 nM TF, 25 C, 1 h; high values mean tight binding. The settings on record: protein: recombinant; tags: N-terminal polyhistidine and DsRed monomer fusion (pET32a); label: CyDye5-dUTP incorporated in the synthesized complementary strand; 3' TTTTT single-stranded linker to array surface; dsDNA, one strand shown. Put shortly: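 Binding signal is defined as the fluorescence intensity of each feature in arbitrary units, read on an Axon 4000B scanner. Transcription factors with N-terminal polyhistidine and DsRed fusions came from E. coli BL21-CodonPlus and were purified on Ni–NTA. They were incubated at 200 nM for 1 h at 25 °C on a custom Agilent array that had been made double-stranded with Cy5-dUTP, with 50 µM zinc acetate present, and the array was washed.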
For “GTACAATTTTCATAATTTGCATAAATCGAAAAGAAAAGTGCGGAGTCACCTAGTGCAG”, the binding signal was 12400 fluorescence intensity (a.u.). Next, “TTTTATAATGATACTTAATTAATCATGTGCTAATAATCACCGGAGTCACCTAGTGCAG”: 9330 fluorescence intensity (a.u.).

As for “AATGATGGAGGATAATTTATATGCTAAATTATAAACTTGTCGGAGTCACCTAGTGCAG”, the binding signal was 57700 fluorescence intensity (a.u.). Next, “ACTAATGATGGATTAATTAGGCTTAATATATTCATCTCGCCGGAGTCACCTAGTGCAG”: 58100 fluorescence intensity (a.u.). Next, “TAAATTGATCAAATTGCCATTTGGAGTGCAGTGACGGGCTCGGAGTCACCTAGTGCAG”: 54900 fluorescence intensity (a.u.). With “ATGATTAATACTTAATTAATTATGTGCGCTCATGGATCACCGGAGTCACCTAGTGCAG”, the binding signal was 56400 fluorescence intensity (a.u.). Next, “GTTTGGATTGATTATTGGGACAGTGAAATTGACCATTTGACGGAGTCACCTAGTGCAG”: 39600 fluorescence intensity (a.u.); “GGTATGATAAACTTGACTAATTATACCATTGGATCATTGTCGGAGTCACCTAGTGCAG”: 11000 fluorescence intensity (a.u.); “CAAATGAGCTAATACTTAATTAATAATGCGCTAATGGATCCGGAGTCACCTAGTGCAG”: 4340 fluorescence intensity (a.u.). In the case of “TGATGGATTAATATATGATTAATTAAGTATTAGCTTAAACCGGAGTCACCTAGTGCAG” it was 13200 fluorescence intensity (a.u.); in that of “TATGAGATATCATTTAATTATATAATAAATATAATGATGTCGGAGTCACCTAGTGCAG”, 4610 fluorescence intensity (a.u.); in that of “GATTAATTAGGCTCAATATATTCATCTCGCGAATTAGTCCCGGAGTCACCTAGTGCAG”, 33000 fluorescence intensity (a.u.).

As to “TTAAATTATATTTATATCAAATTATACTTTGATCAATACTCGGAGTCACCTAGTGCAG”, the binding signal is 39900 fluorescence intensity (a.u.).

For the sequence “CAAGAACCAATAATTTGCAAACTGTAGGGCACAGTTCGATCGGAGTCACCTAGTGCAG”, the binding signal was 6920 fluorescence intensity (a.u.). In the case of “GTCTCTTTGAAATTGAAATTGGGCCTCATTTAGTCTGTTACGGAGTCACCTAGTGCAG” it was 3500 fluorescence intensity (a.u.).

For “TTTTCCATCACATTAACCTGTCATACACACAAAACTTTTCCGGAGTCACCTAGTGCAG”, the binding signal is 4820 fluorescence intensity (a.u.). “ACAATCAATCAATCTTGCTTTCCATTCAAAGTCTTCATTTCGGAGTCACCTAGTGCAG”: the binding signal was 35000 fluorescence intensity (a.u.). As for “AATGTGAGCATGTGATTTAAATTTGAGAAAATTCAACTTGCGGAGTCACCTAGTGCAG”, the binding signal is 3660 fluorescence intensity (a.u.). Next, “GTCCTATTTGACGCTTTGATTAGACAACGCTTTGTCAATTCGGAGTCACCTAGTGCAG”: 12900 fluorescence intensity (a.u.); “CGCTTGATCTGGGGTGGGGTCGCGAGTGGTGGAGGAGGTGCGGAGTCACCTAGTGCAG”: 3600 fluorescence intensity (a.u.); “TGTTGACAAAATTAGCTGTTGCAACGCATACAGACTTCAACGGAGTCACCTAGTGCAG”: 7410 fluorescence intensity (a.u.). On to “CCCTAATTATGGTACGTGTTGATCGTGCCACTTCTTCCTCCGGAGTCACCTAGTGCAG”, for which the binding signal is 39500 fluorescence intensity (a.u.).

With “TTAGATAAAATTAATTTGTCTTGCTTTTGTAGGCTGCAGACGGAGTCACCTAGTGCAG”, the binding signal is 27700 fluorescence intensity (a.u.).

In the case of “ACTGATTAGTGGATATGCTTTATATATGTAATTAGGATGCCGGAGTCACCTAGTGCAG”, the binding signal was 53000 fluorescence intensity (a.u.). In the case of “CTGGATGATTGGATTGATTATGGACAGATTTAAATTTGCTCGGAGTCACCTAGTGCAG” it was 65500 fluorescence intensity (a.u.); in that of “TGATTTAATTAATTAATTAATGGCCTTGTTATTGGATGCTCGGAGTCACCTAGTGCAG”, 47100 fluorescence intensity (a.u.). In the case of “AATTAATCATGCAATAAAACAAATTTCGTTTTGCGTGCTACGGAGTCACCTAGTGCAG” it was 6310 fluorescence intensity (a.u.). Next, “ATGTATTTGCTATTAAATTAATTATAGATGATTTAGAGCTCGGAGTCACCTAGTGCAG”: 16300 fluorescence intensity (a.u.); “TGCTAATGATGGATTAATTAAGCTTAATAAATTCATCTCGCGGAGTCACCTAGTGCAG”: 53700 fluorescence intensity (a.u.).

With “TACACTGATTAGTGGATGATGATATAGTATCTTTGTATGTCGGAGTCACCTAGTGCAG”, the binding signal is 45600 fluorescence intensity (a.u.). In the case of “TTGCTAATGACGGATTAATTATGCTTAATAAATTCATCTCCGGAGTCACCTAGTGCAG” it was 20600 fluorescence intensity (a.u.); in that of “ATAAAATGTAAATTATGCTTAAAATGCTTTTAGTGATAAACGGAGTCACCTAGTGCAG”, 4750 fluorescence intensity (a.u.). In the case of “ATGTGCTAATGATGGATTAATTACGCTTAATAAATTCGTCCGGAGTCACCTAGTGCAG” it was 28000 fluorescence intensity (a.u.). In the case of “AAACCTAATTAATCATGCGCAAATGGCTTTCTTGTTTTGCCGGAGTCACCTAGTGCAG” it was 22900 fluorescence intensity (a.u.); in that of “GTTTGATTGCTTAATTAATTTCCAAATGCGCAATCATGCACGGAGTCACCTAGTGCAG”, 64800 fluorescence intensity (a.u.). For the sequence “TGAGTGATGACAGTAAGTAACTGAATCTGCTGAGTTCTGACGGAGTCACCTAGTGCAG”, the binding signal was 6590 fluorescence intensity (a.u.). For “TCTCATCAATTGAATGGATATTATATTTTAATGTGTTCAGCGGAGTCACCTAGTGCAG”, the binding signal was 8660 fluorescence intensity (a.u.). In the case of “GCTATGATTGTCTTTAGGGTATCTAATAATTGTGGTTTGACGGAGTCACCTAGTGCAG” it was 21700 fluorescence intensity (a.u.).

With “ACCAAACGCCTTGATTGAAACCATCGATATACATATGTAACGGAGTCACCTAGTGCAG”, the binding signal was 34900 fluorescence intensity (a.u.).

In the case of “GAAAATGTTCCATCTGATTATAAATTATTATATTTTGGGACGGAGTCACCTAGTGCAG”, the binding signal was 4000 fluorescence intensity (a.u.).

With “TGAAAGTAATTTGATGCTATAAGTCAAAGTTAAAGAGATGCGGAGTCACCTAGTGCAG”, the binding signal is 3500 fluorescence intensity (a.u.). In the case of “GTTGCAGATTGAGAGCCAAAGACATTATCTTGATTCTATCCGGAGTCACCTAGTGCAG” it was 13100 fluorescence intensity (a.u.); in that of “TTGAGCACTAATTAATCATTAGGTGGCCTAATCAACAGCTCGGAGTCACCTAGTGCAG”, 22000 fluorescence intensity (a.u.); in that of “ATCAATTCAAATTTAAATTTTGATGAAACTCTTCGAAATCCGGAGTCACCTAGTGCAG”, 14400 fluorescence intensity (a.u.). Next, “ATGATTTTGTTTTGTTTTGCGAATAATTTTGGCGCCTCAACGGAGTCACCTAGTGCAG”: 6150 fluorescence intensity (a.u.); “TGCTAGTTAATATAATCTACTAATTAAAATAGTCGATTGACGGAGTCACCTAGTGCAG”: 6000 fluorescence intensity (a.u.). Next, “AGATAATTCTTACTAGATGATTATTGTATATGCTGCTATCCGGAGTCACCTAGTGCAG”: 9000 fluorescence intensity (a.u.); “GGGGCAAATTGGTCTTGTCATGAAAGCTAAAAGCCAAAGGCGGAGTCACCTAGTGCAG”: 4730 fluorescence intensity (a.u.). In the case of “CATCGAACATCATGAATTTGATTGGCTTCTACTTTCACGACGGAGTCACCTAGTGCAG”, the binding signal was 17100 fluorescence intensity (a.u.). In the case of “CACCAGTGATCTTATAATTGTAAATTTTGATCCAAGATTCCGGAGTCACCTAGTGCAG” it was 3800 fluorescence intensity (a.u.); in that of “CCGACGGCTCAGATTGACTGCAGTAGTGGGTATCTCTTCTCGGAGTCACCTAGTGCAG”, 13700 fluorescence intensity (a.u.). Next, “TTTCAAATCTCAAATTGAAAGTTTTCAAAATTTTCAAATCCGGAGTCACCTAGTGCAG”: 3760 fluorescence intensity (a.u.); “CCATTAATTAATTAACCTGCAGCCTCAATTATTTGGTCTCCGGAGTCACCTAGTGCAG”: 57600 fluorescence intensity (a.u.). On to “GTCATAAATTGATCCATACATATCATAGTAAAGCGTGGGTCGGAGTCACCTAGTGCAG”, for which the binding signal is 33400 fluorescence intensity (a.u.). Next, “AGGACTAATAGATTTCCAAGATGATCGGGACTGACCGATCCGGAGTCACCTAGTGCAG”: 10600 fluorescence intensity (a.u.); “ATAAATTAGCACCCACCTCTGCCTTCCTACCTTCCCCTCCCGGAGTCACCTAGTGCAG”: 24900 fluorescence intensity (a.u.).

As for “GGTAATGATTTAACACCACCTAATTTATTTTGAACAAGCTCGGAGTCACCTAGTGCAG”, the binding signal was 20500 fluorescence intensity (a.u.).

As to “ATTGCAGATTGATTTATCTCGTCAAGATTGATGAGCATGCCGGAGTCACCTAGTGCAG”, the binding signal is 63500 fluorescence intensity (a.u.). Next, “CCAAATCAATCAAATCGCATTCCACCAATTCTCCACTCTCCGGAGTCACCTAGTGCAG”: 27300 fluorescence intensity (a.u.); “CTAATTTTATGGTTAATGGACACGATTTAATCTAGACTCTCGGAGTCACCTAGTGCAG”: 13800 fluorescence intensity (a.u.). Next, “CCTAATTAATCCATAATTATCAAAAGTTTACTGTAGCATCCGGAGTCACCTAGTGCAG”: 62800 fluorescence intensity (a.u.); “AATGAATTTAGATAGATATATATATCTAGATTCATTAGCACGGAGTCACCTAGTGCAG”: 7940 fluorescence intensity (a.u.); “TAAAACTTAATTAATTATACGTTAATATTACCTCGTTTTGCGGAGTCACCTAGTGCAG”: 53900 fluorescence intensity (a.u.). In the case of “AGCTTTTCAGACTGAAAATGTAATAGACAACCTTATCAGACGGAGTCACCTAGTGCAG” it was 3810 fluorescence intensity (a.u.); in that of “CGTAAATTTTCAATAAAATTTTAGTGAAATCAGGAATATGCGGAGTCACCTAGTGCAG”, 17500 fluorescence intensity (a.u.).

Source of the values: article PMC7819943, “Rice protein-binding microarrays: a tool to detect cis-acting elements near promoter regions in rice”.
